Laboratory results as given in PubChem BioAssay (NCATS).
Records with an inconclusive call do not appear. The source made the active and inactive calls. Calls follow the shape of the dose curve; as a rule, active = well fitted curve in the direction sought with a large enough effect; inconclusive = small, poorly fitted or top-dose-only effect, or another doubt; inactive = no such curve, though single readings can be large; an effect the other way counts as inactive or inconclusive.

What was measured:
[1] = Cellular Toxicity (caspase-3) Mesangial (AID 660); settings: mesangial cells, normalized: DMSO 0%, 100 µM tamoxifen 100%; at 91.7 µM (top of the series);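 also: combined caspase 3 and 7 activity read by Caspase-Glo luminescence; cells exposed to compound for 16 h before the caspase read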
In short: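 Caspase 3/7 activation measured by Caspase-Glo 3/7 luminescence (20 min, room temperature) following 16 h exposure of mesangial cells (1000/well); AC50 from Hill-equation fit, normalized to DMSO and 100 uM tamoxifen.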

[2] = Cellular Toxicity (caspase-3) H-4-II-E (AID 663); settings: H-4-II-E rat hepatoma, scaled: DMSO 0%, 100 µM tamoxifen 100%; at 92.2 µM (top of the series);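 also: cells exposed to compound for 16 hr before readout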
In short: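 Caspase 3/7 activation measured in H-4-II-E cells in complete culture medium after 16 hr treatment at 37 °C, using luciferase-coupled substrate readout; AC50 values come from Hill-equation fits of normalized concentration-response data.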

[3] = Cellular Toxicity (caspase-3) Hek293 (AID 664); settings: HEK293 caspase-3 activation, DMSO = 0%, 100 µM tamoxifen = 100%; at 92.2 µM (top of the series);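 also: cells exposed to compound for 16 h at 37 °C before readout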
In short: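 Concentration-response qHTS: caspase 3/7 activation measured by luminescent aminoluciferin substrate cleavage after 16 h compound exposure of Hek 293 cells. AC50 from Hill equation, with DMSO as basal and 100 uM tamoxifen as 100%.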

[4] = Cellular Toxicity (caspase-3) N2a (AID 665);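 also: compound exposure lasted 16 h at 37 °C before readout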
In short: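 Caspase-3/7 activation measured as luminescence from Caspase-Glo reagent (1 h, room temperature) after 16 h compound exposure of mouse N2a cells. AC50 values from Hill-equation concentration-response, scaled between DMSO and 10 uM staurosporine.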

[5] = Cellular Toxicity (caspase-3) NIH 3T3 (AID 666);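 also: caspase signal read after 16 h compound exposure; 0% = DMSO basal and 100% = 100 µM tamoxifen stimulation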
In short: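 Caspase-Glo 3/7 luminescence reported caspase activation in 1000 NIH 3T3 cells/well after 16 h compound exposure at 37 C. DMSO set basal and 100 uM tamoxifen set 100% stimulation; concentration-response modeled with the Hill equation for AC50.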

[6] = Cellular Toxicity (caspase-3) Renal Proximal Tubule (AID 667); settings: Potency: caspase-3 activation;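 also: cells exposed to compound for 16 hours at 37 °C before detection; 0% = DMSO basal and 100% = 10 µM staurosporine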
In short: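 In qHTS format, rat primary proximal tubule cells seeded at 1000 per well are exposed to compounds for 16 hours at 37 °C. An increase in Caspase-Glo 3/7 luminescence indicates caspase activation.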

[7] = molecular target: Cytochrome P450 3A4 (Homo sapiens) (UniProt P08684); experiment: qHTS Assay for Inhibitors and Substrates of Cytochrome P450 3A4 (AID 884); also: % is scaled to controls: 0 for no effect and ±100 for the full control effect; nearly all actives have a fitted effect of over 50% in size
In short: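 Luminescent readout of luciferin produced by CYP3A4 (20 nM) dealkylation of Luciferin-PPXE, 25 uM (its KM). NADPH-driven reaction ran 60 min at RT after 10 min compound preincubation; data scaled to 57 uM ketoconazole as 100% inhibition.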

[8] = Cell Viability - LYMP2-001 (AID 921);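 also: cells exposed to compound for 24 h at 37 °C; 0% = DMSO only and full inhibition = tetraoctylammonium bromide control wells; nearly all actives have a fitted effect of over 70% in size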
In short: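 qHTS, 1536-well; lymphoblastoid cells, 24 hr compound, 37 C; ATP by CellTiter-Glo, 30 min RT; luminescence; Hill-fit AC50.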

Sequence of Cytochrome P450 3A4 (Homo sapiens) (P08684 whole entry, looked up): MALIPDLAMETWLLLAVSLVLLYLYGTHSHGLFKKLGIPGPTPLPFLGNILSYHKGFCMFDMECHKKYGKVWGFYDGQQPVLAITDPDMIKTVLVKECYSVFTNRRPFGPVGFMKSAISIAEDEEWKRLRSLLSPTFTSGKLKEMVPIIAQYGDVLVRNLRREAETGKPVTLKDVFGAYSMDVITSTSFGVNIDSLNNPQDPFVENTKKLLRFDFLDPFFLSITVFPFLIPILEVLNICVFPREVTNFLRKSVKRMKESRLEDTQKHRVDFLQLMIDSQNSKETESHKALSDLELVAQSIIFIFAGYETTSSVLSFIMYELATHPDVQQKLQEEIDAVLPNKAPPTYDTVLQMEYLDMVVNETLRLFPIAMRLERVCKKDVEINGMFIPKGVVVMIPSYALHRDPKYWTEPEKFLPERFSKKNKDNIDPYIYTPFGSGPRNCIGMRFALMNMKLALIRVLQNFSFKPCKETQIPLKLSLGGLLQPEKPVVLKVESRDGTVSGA

CC(O)COC(C)(C)C (centres undefined)
inactive: caspase-3 activation [1] -1.28% | caspase-3 activation [2] -0.238% | caspase-3 activation [3] 2.41% | outcome [4] | outcome [5] | Potency [6] | Potency [7] | Potency [8]

O=C1C=CCCC1
inactive: caspase-3 activation [1] -1.96% | caspase-3 activation [2] 0.0441% | caspase-3 activation [3] 3.14% | outcome [4] | outcome [5] | Potency [6] | Potency [7] | Potency [8]

C=C(C)C(=O)OC
inactive: caspase-3 activation [1] 0.161% | caspase-3 activation [2] 1.27% | caspase-3 activation [3] 1.97% | outcome [4] | outcome [5] | Potency [6] | Potency [7] | Potency [8]

Cc1ccc(C(C)(C)C)cc1
inactive: caspase-3 activation [1] -0.798% | caspase-3 activation [2] 0.123% | caspase-3 activation [3] -1.91% | outcome [4] | outcome [5] | Potency [6] | Potency [7] | Potency [8]

O=C(O)c1ccc(Cl)c(Cl)c1
inactive: caspase-3 activation [1] -0.246% | caspase-3 activation [2] -0.517% | caspase-3 activation [3] 0.484% | outcome [4] | Potency [6] | Potency [7] | Potency [8]

NC(=S)NNC(N)=S
inactive: caspase-3 activation [1] -0.792% | caspase-3 activation [2] 0.228% | caspase-3 activation [3] 1.03% | outcome [4] | outcome [5] | Potency [6] | Potency [7] | Potency [8]

c1ccc(Oc2ccccc2)cc1
inactive: caspase-3 activation [1] 0.858% | caspase-3 activation [2] 0.181% | caspase-3 activation [3] -1.47% | outcome [4] | outcome [5] | Potency [6] | Potency [7] | Potency [8]

O=C(O)CNC(=O)c1ccc(CO)o1
inactive: caspase-3 activation [1] -0.765% | caspase-3 activation [2] -0.71% | caspase-3 activation [3] -0.0261% | outcome [4] | Potency [6] | Potency [8]

Cc1c(N)cccc1[N+](=O)[O-]
inactive: caspase-3 activation [1] 0.18% | caspase-3 activation [2] -0.123% | caspase-3 activation [3] 1.08% | outcome [4] | outcome [5] | Potency [6] | Potency [7] | Potency [8]

O=[N+]([O-])c1ccc(NCCO)c(OCCO)c1
inactive: caspase-3 activation [1] 0.383% | caspase-3 activation [2] 0.77% | caspase-3 activation [3] 0.203% | outcome [4] | outcome [5] | Potency [6] | Potency [7] | Potency [8]

CC1CCC2CC1C2(C)C (centres undefined)
inactive: caspase-3 activation [1] 0.29% | caspase-3 activation [2] 1.27% | caspase-3 activation [3] -2.62% | outcome [4] | outcome [5] | Potency [6] | Potency [7] | Potency [8]

Cc1ccc(C#N)cc1
inactive: caspase-3 activation [1] -0.175% | caspase-3 activation [2] 0.0504% | caspase-3 activation [3] 0.103% | outcome [4] | Potency [6] | Potency [7] | Potency [8]

CSc1ccc(C=O)cc1
inactive: caspase-3 activation [1] -0.251% | caspase-3 activation [2] 2.78% | caspase-3 activation [3] 0.206% | outcome [4] | outcome [5] | Potency [6] | Potency [8]

CC(C)c1ccccc1
inactive: caspase-3 activation [1] -1.25% | caspase-3 activation [2] 0.504% | caspase-3 activation [3] -0.725% | outcome [4] | outcome [5] | Potency [7] | Potency [8]

COC(=O)CCC(=O)OC
inactive: caspase-3 activation [1] -0.284% | caspase-3 activation [2] 0.845% | caspase-3 activation [3] -0.32% | outcome [4] | outcome [5] | Potency [6] | Potency [7] | Potency [8]

O=C(O)c1ccc(C(=O)O)cc1
inactive: caspase-3 activation [1] -1.02% | caspase-3 activation [2] 0.895% | outcome [4] | outcome [5] | Potency [6] | Potency [7] | Potency [8]

O=C(O)c1cccc([N+](=O)[O-])c1
inactive: caspase-3 activation [1] -1.42% | caspase-3 activation [2] -0.0521% | caspase-3 activation [3] 2.38% | outcome [4] | outcome [5] | Potency [6] | Potency [7] | Potency [8]

C1CCOC1
inactive: caspase-3 activation [1] -0.124% | caspase-3 activation [2] 0.164% | caspase-3 activation [3] -1.25% | outcome [4] | outcome [5] | Potency [6] | Potency [7] | Potency [8]

CCCCC=O
inactive: caspase-3 activation [1] -1.05% | caspase-3 activation [2] -0.686% | caspase-3 activation [3] -0.315% | outcome [4] | outcome [5] | Potency [7] | Potency [8]
